Assay outcomes from PubChem BioAssay.
aSyn UTR act: Activators via SNCA 5'UTR binding, MLPCN; hit rate 7.1% among 300,000; activity score, % (tested at 7.5 µM), hits read low; alpha-synuclein 5'UTR reporter, activators screen; in the data active = activity score below about -60%
Numbers without * were called inactive. Not all results are given here.

SMILES	aSyn UTR act
Cc1ccccc1N=CC1=C(O)c2ccccc2C1=O	-138.4*
COc1ccc(Cc2nc3ccc(C(=O)N(C)CCn4ccnc4)cc3o2)cc1OC	-77.8*
O=C(Nc1ccc2oc(-c3ccc4ccccc4c3)nc2c1)c1ccc2c(c1)OCCO2	-113.0*
Oc1ccc(-c2nnc(SCC3CCCCC3)o2)cc1	-131.6*
COC(=O)CSc1nc2ccccn2c(=O)c1C=O	-172.7*
Cn1nnnc1SCc1nnc(-c2ccc(Cl)cc2)o1	-75.1*
Cc1c(C)c2ccc(OCC(=O)Nc3cccnc3)c(C)c2oc1=O	-136.6*
CC[C@H](CO)Nc1nc(Nc2cccc(Cl)c2)c2ncn(C(C)C)c2n1	57.0
Cc1ccsc1CN(C)C(=O)C1CCC(=O)N(CCc2cccc(F)c2)C1 (configuration not stated)	-90.9*
Cc1ccc(NC(=O)Nc2ncccc2C)cc1	-162.9*
Cc1cccc(-c2noc(C3CCCCC3)n2)c1	-150.0*
COc1ccc(C(=O)Nc2ccccc2C(=O)Nc2cccc(C)n2)cc1	-86.1*
Cc1nc(S(=O)(=O)N2CCOCC2)c(C#N)c(C)c1Cl	-99.8*
O=C(Nc1cccnc1)c1sc2cccc(F)c2c1Cl	-166.2*
Cc1ccccc1-c1nnc(-c2ccccc2C)o1	-145.4*
O=C(COC(=O)c1cc(Cl)ccc1O)c1ccc2c(c1)OCO2	-121.7*
CN1CCN(/N=C/c2ccc(N(c3ccccc3)c3ccccc3)cc2)CC1	70.6
N/C(=N\OCc1ccc([N+](=O)[O-])cc1)c1ccncc1	-83.4*
COc1ccc(O)c(C(=O)c2cnn(-c3ccccn3)c2)c1	-130.1*
Cc1ccc(NCCC(=O)c2cccs2)cc1C	-186.6*
COc1ccc2oc(C(=O)N3CCCc4ccccc43)c(C)c2c1	-90.9*
Cc1cccc2cc(C#N)c(NCc3ccccc3)nc12	-76.4*
Cc1cc(NC(=O)c2ccc([N+](=O)[O-])cc2Cl)no1	-129.5*
CC1CCc2c(sc3ncn(CCO)c(=O)c23)C1 (configuration not stated)	-115.9*
O=C(c1cc(-c2ccncc2)nc2c(Cl)cccc12)N1CCN(c2ccccc2F)CC1	99.1
SMILES	aSyn UTR act
On1c(-c2ccc(Cl)cc2)nc2ccccc21	-146.5*
Cc1cc(=O)[nH]c2nnc(-c3ccc(Br)cc3)n12	-62.3*
OC1(c2ccc(Cl)cc2)CCN(Cc2cn[nH]c2-c2ccccc2)CC1	69.8
O=C(N/N=C/c1ccc([N+](=O)[O-])s1)c1cccc(Br)c1	67.4
CN1CCN(/N=C/c2ccc(Br)cc2)CC1	-118.1*
COc1ccc(OCC(=O)Nc2ccccc2Cl)cc1	-110.6*
CCOC(=O)C(=Cc1ccc(Br)cc1)C(=O)OCC	-121.4*
Cc1cc(-c2ccccc2)nc(Cl)c1C#N	-79.6*
O=C(NC(=O)c1ccc(Cl)cc1)OC1CCCCC1	-91.5*
CCS(=O)(=O)N1N=C(c2cccs2)CC1c1cc2cc(C)ccc2nc1Cl (configuration not stated)	-67.0*
CCCCCCCCCCn1ccc(=N)cc1	106.5
COc1cc(/C=C/C(=O)c2ccc(C)cc2)ccc1OCC#N	-100.3*
Clc1cccc(CSc2ccc(-c3ccco3)nn2)c1	-83.5*
Cc1cc(C)c2nc(NNC(=O)c3ccc(S(=O)(=O)N4CCCC(C)C4)cc3)sc2c1 (configuration not stated)	72.9
O=C(N/N=C/c1ccc([N+](=O)[O-])o1)c1cc(-c2ccc(-c3ccccc3)cc2)nc2ccccc12	76.1
Cc1nnc2sc(-c3ccc(N(C)C)cc3)nn2c1=O	-76.3*
Cc1c(NC(=S)Nc2ccccc2C(F)(F)F)cccc1[N+](=O)[O-]	-65.5*
O=C(O)c1ccc2c(=O)n3c(nc2c1)/C(=C/c1ccc(F)cc1)CC3	-73.4*
Cc1cc2nc(-c3ccc(SCC(=O)N4CCc5ccccc54)nc3)[nH]c2cc1C	-220.3*
COc1ccc(C2=C/C(=C\c3ccccc3OC(C)=O)C(=O)O2)cc1	-79.0*
COc1ccc(-c2nnc(SC)o2)c(OC)c1	-85.2*
CCc1nnc(NC(=O)Nc2ccc(Cl)cc2)s1	-66.2*
CCCCCOc1ccc(/C=C/c2c([N+](=O)[O-])c(=O)n(C)c(=O)n2C)cc1	-174.9*
Cc1nn(C)cc1/C=N/NC(=S)Nc1ccccc1	-136.7*
Cc1cc(C(=O)CS(=O)(=O)c2ccccc2)cc(C)c1O	-84.6*
SMILES	aSyn UTR act
CC(=O)Nc1cccc(/C(C)=N/NC(=O)c2ccc3c(c2)OCO3)c1	-77.7*
COc1ccc(C(=O)/C=C/c2ccccc2)c(OC)c1	-276.6*
Clc1ccc(-n2ncc3c(NCc4cccs4)ncnc32)cc1	-249.5*
O=C(Nc1ccccc1)Nc1nnc(-c2cccs2)s1	-181.7*
O=C(Nc1cnc2ccccc2c1)c1ccco1	-94.9*
Cc1cc(Cl)c2oc(C(=O)N3CCN(c4ccncc4)CC3)c(C)c2c1	90.3
CC(=O)c1ccc(NC(=O)C(C)OC(=O)c2ccc3c(c2)nc(C)n3-c2ccccc2)cc1 (configuration not stated)	-91.0*
